This passage reports Potency results from PubChem BioAssay (Tox21).

SMILES strings stand for the structures. Where “and” joins values, the source holds several entries; their conditions need not be identical. Identical values can stand only once. Records with an inconclusive call do not appear. Where a call stands in place of a potency, no number is given. Calls of active or inactive are those of the source. Calls follow the shape of the dose curve; as a rule, active = well fitted cell-killing curve with a large enough effect in the repeat runs; inconclusive = weak or mixed curves, or effect the other way; inactive = flat fitted curve, though single readings scatter.
Potency is read from the fitted curve at half-maximal effect.

A short description of the test: qHTS RealTime-Glo MT Cell Viability Assay in HEK293 cells - 0 hour (AID 1224880). Also: nearly all actives have a fitted effect of over 45% in size. The conditions noted are these: RealTime-Glo luminescence; series mostly up to 76.8 µM. An excerpt:
U.S. Tox21 Program National Center for Advancing Translational Sciences [NCATS] NIH Chemical Genomics Center [NCGC] U.S. Environmental Protection Agency [EPA] National Institutes of Environmental Health Sciences [NIEHS] National Toxicology Program [NTP] U.S. Food and Drug Administration [FDA] Tox21 Assay Overview: Measure of cell viability is critical in the cell-base assay. Analysis of cell viability is necessary for the characterization of cell responses to cytotoxic drugs and environmental stress. A RealTime-Glo MT Cell Viability Assay to monitor cell viability in real time of continues cell culture during 40 hours of compound treatment was used to screen Tox21 10K library compounds in Hek293 cells. The RealTime-Glo MT Cell Viability Assay is a nonlytic, homogeneous, bioluminescent method to measure cell viability in real time using a simple, plate-based method. The assay involves adding NanoLuc luciferase and a cell-permeant prosubstrate to cells in culture. Viable cells reduce the proprietary prosubstrate to generate a substrate for NanoLuc luciferase. This substrate diffuses from cells into the surrounding culture medium, where it is rapidly used by the NanoLuc Enzyme to produce a luminescent signal. The signal correlates with the number of viable cells, making the assay well suited for cytotoxicity studies.
Tox21 Assay Protocol Summary: The mixture of Hek293 cell suspension and reagents were dispensed at 600cells/6 ul/well in 1536-well tissue culture treated black solid bottom plates using a Multidrop dispenser. After the assay plates were incubated at a 37 C/5% CO2 incubator for 5 hours, 23 nL of compounds dissolved in DMSO, positive and negative controls was transferred to the assay plate by a pintool work station. The plates were incubated at 37 C for 40 hours. The luminescence intensity were measured at 0h, 8h, 16h, 24h, 32h and 40h time points using ViewLux plate reader during compound treatment.
Background: qHTS replaces the single test concentration by a dilution series.
In the case of `CCC(=O)O[C@H]1[C@H](O[C@@H]2[C@@H](C)[C@H](O[C@H]3C[C@@](C)(OC)[C@@H](O)[C@H](C)O3)[C@@H](C)C(=O)O[C@H](CC)[C@@](C)(O)[C@H](O)[C@@H](C)C(=O)[C@H](C)C[C@@]2(C)O)O[C@H](C)C[C@@H]1N(C)C`, the Potency result was “inactive”. Turning to `Cc1ccc(N)c([N+](=O)[O-])c1`, the Potency result was “inactive”. For `C[C@]12CC[C@@H]3c4ccc(O)cc4CC[C@H]3[C@@H]1CC[C@H]2O` the value was “inactive”; for `COC(=O)CC(=O)OC`, “inactive”; for `Oc1c(Cl)ccc(Cl)c1Cl`, “inactive”. The entry for `Nc1ccc2c(c1)C(=O)c1ccccc1C2=O` is “inactive”; for `CN(Cc1cnc2nc(N)nc(N)c2n1)c1ccc(C(=O)N[C@@H](CCC(=O)O)C(=O)O)cc1` it is “inactive”; for `[O-]/[N+](=N\O)c1ccccc1` it is “inactive”. For `CC(=O)O[C@]1(C(C)=O)CC[C@H]2[C@@H]3C=C(C)C4=CC(=O)CC[C@]4(C)[C@H]3CC[C@@]21C` the value was 5.49 µM (active) and 2.68 µM (active). In the case of `NC[C@H](O)c1ccc(O)c(O)c1`, the Potency result is “inactive”.

Take `C=CCNCC=C`: the Potency entry was “inactive”.

As to `IC(I)I`, the Potency entry is “inactive”. Regarding `O=C1CCc2ccccc2O1`, the Potency entry is “inactive”. The entry for `c1ccc2c(c1)[nH]c1ccccc12` is “inactive”. For `CNC[C@H](O)c1ccc(O)c(O)c1`, the Potency entry was “inactive”. The entry for `CC/C=C\C/C=C\C/C=C\CCCCCCCC(=O)O` is “inactive”. For `CCCOCCO` the value was “inactive”. For `CCCCCCC(C)O` (stereo not given) the value was “inactive”.

Take `CN1CCOCC1`: the Potency entry was “inactive”. For `C1CN(SSN2CCOCC2)CCO1` the value was “inactive”; for `COc1cc([C@H]2Oc3cc([C@H]4Oc5cc(O)cc(O)c5C(=O)[C@@H]4O)ccc3O[C@@H]2CO)ccc1O`, “inactive”. For `C=CC(=O)OCCCC`, the Potency entry is “inactive”. In the case of `C=CCCCCCCCCCC`, the Potency result is “inactive”.

Regarding `NCCS(=O)(=O)O`, the Potency result is “inactive”. As for `OC[C@@H](O)[C@@H](O[C@@H]1O[C@H](CO)[C@H](O)[C@H](O)[C@H]1O)[C@H](O)[C@@H](O)CO`, the Potency result was “inactive”. The entry for `CC1(C)C(C=C(Cl)Cl)C1C(=O)OCc1cccc(Oc2ccccc2)c1` (stereo not given) is “inactive”. For `FC(F)(F)C(Cl)Br` (stereo not given) the value was “inactive”. The entry for `Cc1cccc(Nc2ccccc2C(=O)O)c1C` is “inactive”.

Take `COc1ccc(-c2coc3cc(O)cc(O)c3c2=O)cc1`: the Potency entry is “inactive”. For the compound `CCCN1C=CN(C)C1`, the Potency entry was “inactive”. For `Cc1ccc(C(C)(C)C)cc1` the value was “inactive”; for `CC(=O)Oc1c(C)c(C)c2c(c1C)CC[C@@](C)(CCC[C@H](C)CCC[C@H](C)CCCC(C)C)O2`, “inactive”. For `CC(=O)[C@H]1CC[C@H]2[C@@H]3CC=C4C[C@@H](O)CC[C@]4(C)[C@H]3CC[C@]12C` the value was “inactive”; for `OCCNCCO`, “inactive”; for `CN(C)/N=N/c1nc[nH]c1C(N)=O`, “inactive”.

On to `C=CCOC(=O)C(=C)C`, for which the Potency entry was “inactive”. The entry for `C/C=C/C(=O)N(CC)c1ccccc1C` is “inactive”. The entry for `CC1(C)NC(=O)N(c2ccc([N+](=O)[O-])c(C(F)(F)F)c2)C1=O` is “inactive”; for `NCCOCCO` it is “inactive”. For `CN(C)C`, the Potency entry is “inactive”.
